Screens (PubChem)
Most compounds without a hit are left out; they make up all but 7% or so of the library.
ADAM17 inh – inhibitors of human ADAM17. P78536. recombinant ADAM17, EDANS/DABCYL FRET peptide cleavage. inhibition, % at 6.95 µM. 0.83% of 370,000 active. AID 720648;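 active means inhibition above the mean of compounds lying between control limits plus 3 SD, set per campaign, cut at about 8.5% in these data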;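 further: 0% = DMSO-only wells as the low control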
proKLK7 act – activators of human kallikrein-7 zymogen; P49862; purified proKLK7, EDANS-DABCYL substrate fluorescence; 100% is mature enzyme control, 0% vehicle; activation, % at 7 µM; 0.9% of 370,000 active; AID 652039;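 active means activation above the mean of all tested compounds plus 3 SD, computed per campaign excluding outliers beyond control limits, cut at about 13% in these data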
AHR activator – activators of human aryl hydrocarbon receptor; P35869; activation, % at 5 µM; 2.5% of 320,000 active; AHR-responsive luciferase reporter cells, luminescence; in the data active means activation above about 47%;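 further: 0% = vehicle wells and 100% = reference agonist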
Target sequence (P35869 whole entry, looked up): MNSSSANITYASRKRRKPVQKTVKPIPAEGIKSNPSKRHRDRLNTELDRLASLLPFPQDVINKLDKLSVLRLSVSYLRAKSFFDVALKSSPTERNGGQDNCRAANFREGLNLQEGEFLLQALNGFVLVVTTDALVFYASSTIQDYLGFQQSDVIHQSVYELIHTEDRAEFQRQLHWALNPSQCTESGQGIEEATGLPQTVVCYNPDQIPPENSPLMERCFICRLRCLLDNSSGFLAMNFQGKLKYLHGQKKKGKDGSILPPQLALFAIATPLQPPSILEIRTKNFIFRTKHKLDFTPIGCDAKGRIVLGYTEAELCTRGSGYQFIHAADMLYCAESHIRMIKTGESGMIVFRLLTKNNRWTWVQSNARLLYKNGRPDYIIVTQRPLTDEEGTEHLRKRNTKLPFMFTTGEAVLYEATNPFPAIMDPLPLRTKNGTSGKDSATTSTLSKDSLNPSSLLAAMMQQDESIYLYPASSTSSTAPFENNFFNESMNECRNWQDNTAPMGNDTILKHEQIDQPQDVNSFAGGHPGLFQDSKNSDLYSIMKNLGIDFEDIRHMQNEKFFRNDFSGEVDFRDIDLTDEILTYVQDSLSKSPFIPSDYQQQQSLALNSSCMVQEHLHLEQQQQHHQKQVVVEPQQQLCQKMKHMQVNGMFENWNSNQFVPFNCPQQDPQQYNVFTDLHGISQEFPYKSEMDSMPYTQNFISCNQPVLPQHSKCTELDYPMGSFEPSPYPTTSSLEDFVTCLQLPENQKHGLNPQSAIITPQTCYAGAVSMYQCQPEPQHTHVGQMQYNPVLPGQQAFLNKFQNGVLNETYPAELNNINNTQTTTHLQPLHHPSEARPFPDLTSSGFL
ADAM10 inh – inhibitors of human ADAM10; O14672; recombinant ADAM10, EDANS/DABCYL FRET peptide cleavage, 3 h; inhibition, % at 7 µM; 0.62% of 370,000 active; AID 720582;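 active means inhibition above a per-campaign cutoff equal to the mean of compounds falling between control-based bounds plus 3 SD, cut at about 20% in these data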;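 further: 0% = DMSO wells while the 100% control is not disclosed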
NR3A LBD binder – NR3A (human) ligand-binding domain modulation; NR3A LBD differential scanning fluorimetry, Tm shift; 0% = protein alone, 100% = glycine-bound protein; Tm shift relative to glycine control, % at 25 µM; 2.5% of 340,000 active;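 active means melting temperature shift of at least 10% of the positive control shift, at one fixed dose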
rCAG RNA binder – molecules binding r(CAG) RNA repeats; 1.3% of 370,000 active; r(CAG) RNA repeat, TO-PRO-1 dye displacement fluorescence; inhibition, % at 3 µM; AID 651821;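 active means inhibition above the plate cutoff, the mean of all test compounds on that plate plus 3 SD, cut at about 35% in these data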;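 further: 0% = DMSO alone and 100% = 100 µM mitoxantrone as full dye displacement; higher means more dye released from RNA so lower well fluorescence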
* hit, by the source's call; i = inactive; nt = not tested or not shown.

SMILES	ADAM17 inh	proKLK7 act	AHR activator	ADAM10 inh	NR3A LBD binder	rCAG RNA binder
Clc1cccc(N/N=C/c2ccc(N3CCOCC3)cc2)c1	0	-1	15	0	2	9
C=CS(=O)(=O)N(Cc1ccc(F)cc1)C(=C)C(=O)OC	-5	0	nt	-8	nt	3
Cc1cc(C)c(NC(=O)CNC(=O)COC(=O)C2=COCCO2)c(C)c1	0	0	4	1	0	-2
O=C(OCc1cn(Cc2ccc(C(F)(F)F)cc2)nn1)N1CCCC1	-4	0	nt	0	nt	2
CCC(=O)Nc1ccc(-c2cc(-c3ccccc3)nc(-c3ccc(NC(=O)CC)cc3)n2)cc1	-4	-1	24	-3	16*	8
CCCCC(=O)N(Cc1ccccc1)c1ccccc1C(=O)Nc1cc(OC)ccc1OC	1	0	nt	-4	nt	4
Cc1cc(Cl)ccc1OCCCC(=O)OCC(=O)Nc1cccc(S(N)(=O)=O)c1	5	0	1	5	10*	17
CC(=O)Nc1ccc(NC(=O)/C=C/c2ccccc2)cc1	1	0	3	0	6	-3
S=C(NN=C(c1ccccc1)c1ccccn1)N(Cc1ccccn1)Cc1ccccn1	72*	0	nt	78*	-2	9
O=C(N/N=C/c1cccnc1)c1ccccc1Cl	-2	0	6	7	0	-1
Cc1ccc(/C(N)=N/OC(=O)c2ccc(C)cc2Cl)cc1	0	0	23	-7	197*	2
COc1cc(NC(=O)COc2ccccc2[N+](=O)[O-])ccc1NC(=O)c1cccs1	-11	1	nt	-5	-1	11
NC(=S)N/N=C/c1ccc(C(F)(F)F)cc1	2	-1	0	1	19*	0
Oc1ccc(Br)cc1/C=N/NC(=S)NCCc1ccccc1	-10	-36	18	-26	23*	31
COC(=O)c1sc(SC)c(S(=O)(=O)C(C)C)c1N	-3	-1	3	-7	-1	-2
c1ccc(C2Oc3ccccc3C3CC(c4cccs4)=NN32)cc1 (stereo not drawn)	-11	-1	48*	-65	-8	10
CCNc1nc(N)c([N+](=O)[O-])c(Nc2cccc(Cl)c2)n1	0	nt	nt	3	nt	nt
CCN1CCCC1CNC(=O)c1cc2cc(F)ccc2[nH]1 (stereo not drawn)	-13	1	67*	-31	1	4
Nc1c(NCCCN2CCOCC2)c2ccccc2oc1=O	nt	nt	3	nt	11*	nt
O=C(NCc1ccco1)/C(=C/c1cccc(C(F)(F)F)c1)c1nc2ccccc2[nH]1	-24	-1	9	-70	-5	3
C=CCn1c(O)c(N=NC(=O)OC(C)(C)C)c2ccccc21	-2	0	30	3	-3	-4
O=C(N/N=C/c1ccsc1)c1cc2ccccc2o1	-3	0	22	-7	3	3
COCC(=O)n1nc(-c2ccccc2)nc1NCc1ccccc1	-6	0	nt	-5	1	-1
CN(/N=C/c1ccc(O)cc1O)c1nc(-c2ccccc2)cc(-c2ccccc2)n1	-4	0	13	-1	22*	14
COC(=O)c1nc(C(=O)OC)c(C(=O)OC)nc1C(=O)OC	-3	0	1	5	1	2
SMILES	ADAM17 inh	proKLK7 act	AHR activator	ADAM10 inh	NR3A LBD binder	rCAG RNA binder
COc1cccc(/C=C2/Oc3ccccc3N(CC(=O)NCC3CCCO3)C2=O)c1 (stereo not drawn)	nt	nt	1	nt	-8	nt
CCCCC(NC(=O)COc1cc2c(c3oc(=O)cc(C)c13)CCC(C)(C)O2)C(=O)O (stereo not drawn)	-386	10	0	i	-3	20
COc1ccc(C(c2nnnn2C(C)(C)C)N2CCN(c3nc4ccccc4s3)CC2)cc1 (stereo not drawn)	2	0	nt	6	13*	-2
O=C(Cc1ccccc1)NCC(=O)OCC(=O)c1ccc(Cl)c([N+](=O)[O-])c1	-4	0	6	-5	12*	2
O=C(CNC(=O)Cc1ccccc1)NCC(=O)OCC(=O)c1cccc2ccccc12	5	0	-1	-1	12*	4
CC(C)(CC(=O)O)CC(=O)Nc1cc(C(F)(F)F)cc(C(F)(F)F)c1	1	0	-3	4	1	12
CSc1ccc(/C=N/NC(=O)CNc2ccc3ccccc3c2)cc1	6	0	68*	-13	21*	16
CC(C)[C@@]1(c2ccc(Cl)cc2)ON(c2ccccc2C(F)(F)F)C1=O	nt	nt	7	nt	nt	nt
Nc1ccc(-c2cc(-c3cccc(N)c3)nc(-c3ccccc3)n2)cc1	-91	3	33	-251	22*	15
CCc1cc2c(nc1CC)CCCN2S(=O)(=O)c1ccc(C)cc1	-1	0	nt	-3	nt	-1
CCCC(=O)Nc1nc(C)c(-c2csc(Nc3ccc(Cl)cc3)n2)s1	0	-1	65*	4	4	16
C[C@H]1CCC[C@H](O)CC(=O)c2c(O)cc(O)cc2CC(=O)O1	-1	1	nt	0	nt	2
O=C(NCc1cccs1)c1cc2c(s1)CS(=O)(=O)C2	-6	0	1	-1	15*	3
CC(C)(C)S(=O)(=O)N1C[C@@H]2C(=C(CCO)C[C@@H]3C(=O)N(c4ccccc4)C(=O)[C@@H]32)[C@H]1CCO	-1	0	nt	2	nt	0
CC(CCN1CCC(C(O)(c2ccccc2)c2ccccc2)CC1)Oc1cccc(Br)c1 (stereo not drawn)	7	1	nt	12	nt	5
CCn1cc(C(=O)N[C@H](C(=O)NCCO)C(C)C)c(=O)c2cc3c(cc21)OCO3	-20	1	0	-54	-1	-2
O=C(CSC1CS(=O)(=O)c2cc([N+](=O)[O-])ccc21)NNC(=O)c1ccc(Cl)cc1 (stereo not drawn)	-1	0	-3	0	0	5
O=C(Nc1nc(-c2ccccc2)ns1)c1cccs1	3	0	106*	14	19*	5
O=C(CSC1=NNC(c2ccccn2)S1)Nc1cccc(Cl)c1 (stereo not drawn)	5	-1	6	22*	2	12
COc1ccc(-c2nc(-c3cccs3)c(-c3cccs3)[nH]2)cc1OC	-29	-13	50*	-92	-8	8
COc1ccccc1S(=O)(=O)N(C)C[C@H]1Oc2cc(Br)ccc2S(=O)(=O)N([C@H](C)CO)C[C@H]1C	2	1	nt	5	nt	5
CCCCOP(=O)(OCCCC)C(Nc1ccccc1)c1ccc2c(c1)OCO2 (stereo not drawn)	5	0	0	0	14*	-6
O=C(Nc1ccc(Br)cc1)OC1CC2CC1[C@H]1CCCCN1C2 (stereo partly drawn)	-4	0	nt	1	nt	5
O=C(NCc1ccccc1F)c1cccc(S(=O)(=O)NCc2ccccc2)c1	-4	0	-3	-3	6	0
Cc1ccccc1NC(=O)/C=C/c1ccc([N+](=O)[O-])s1	nt	nt	50*	nt	0	nt
COc1cc(O)sc1C=Nc1ccc(Cl)cc1	-1	0	48*	-12	-1	4
